# Screening results as filed in PubChem.
# An excerpt weighted towards active compounds, which were near 2.4% of everything screened.
# D2 antag: HTS Assay for Allosteric Antagonists of the Human D2 Dopamine Receptor: Primary Screen for Antagonists. D(2) dopamine receptor (Homo sapiens), P14416. HEK293 TREx D2 cells, calcium flux, dopamine EC80. inhibition, % at 10 µM. 2% of 340,000 active; in the data active means inhibition above about 30%; inactive means below that, where a call was filed; further: 0% is about no effect
# Target sequence (P14416 whole entry, looked up): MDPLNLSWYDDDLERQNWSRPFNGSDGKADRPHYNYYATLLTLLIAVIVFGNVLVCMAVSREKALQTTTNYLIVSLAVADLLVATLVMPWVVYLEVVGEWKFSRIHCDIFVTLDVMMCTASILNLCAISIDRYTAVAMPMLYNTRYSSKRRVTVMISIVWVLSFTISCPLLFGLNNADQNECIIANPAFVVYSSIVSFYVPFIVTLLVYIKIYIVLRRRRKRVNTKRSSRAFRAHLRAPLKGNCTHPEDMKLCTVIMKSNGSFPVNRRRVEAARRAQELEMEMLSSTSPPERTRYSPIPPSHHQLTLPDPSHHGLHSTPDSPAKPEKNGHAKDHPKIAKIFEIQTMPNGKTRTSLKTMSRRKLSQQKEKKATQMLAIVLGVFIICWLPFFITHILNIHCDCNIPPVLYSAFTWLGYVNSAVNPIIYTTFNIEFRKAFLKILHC
#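 Overnight-induced (tetracycline, 30 C) HEK293 T-REx cells carrying force-coupled D2 receive a no-wash calcium dye, then compound, then EC80 dopamine at 180 s; signals are read kinetically throughout.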
# D2 ag-1: Beta-Arrestin HTS for Positive Allosteric Modulators of the Human D2 Dopamine Receptor: Agonists | 0.084% of 360,000 active | DiscoveRx PathHunter D2 beta-arrestin, luminescence, 90 min; 100% = 57 uM dopamine signal | D(2) dopamine receptor (Homo sapiens), P14416 | activation, % (test concentration not listed) | AID 624465, 2012; in the data active means activation above about 40%; inconclusive means between about 15% and that limit
#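 DiscoveRx PathHunter D2 beta-arrestin cells (2,100/well) attached overnight, then compound-stimulated 90 min at 37 C in HBSS/10 mM HEPES/0.1% Tween-20 buffer; beta-galactosidase complementation read by luminescence after 1 h at ambient temperature. Dopamine 57 uM final (EC100) as control.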
# D2 ag-2: HTS Assay for Allosteric Agonists of the Human D2 Dopamine Receptor: Primary Screen for Agonists. 0.53% of 340,000 active. activation, % at 2 µM. HEK293 T-REx D2 cells, calcium flux agonist mode. D(2) dopamine receptor (Homo sapiens), P14416;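 active means activation over 3 SD above normal in the single-dose calcium agonist read, cut at about 30% in these data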; further: 0% is about no effect
#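 Agonism scored from kinetic calcium signal (1 read/sec, 180 s) following compound pin transfer, after a 10 s baseline. Cells: HEK293 Trex line expressing inducible D2 receptor coupled to calcium, dye-loaded after overnight culture at 30 C.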
# D2 PAM-1: Beta-Arrestin HTS for Positive Allosteric Modulators of the Human D2 Dopamine Receptor: Potentiators. D(2) dopamine receptor (Homo sapiens), P14416. DiscoveRx D2 beta-arrestin cells, luminescence, 90 min; 100% = 57 uM dopamine signal. potentiation, % (test concentration not listed). 0.23% of 360,000 active. AID 624464, 2012; in the data active means potentiation above about 50%; inconclusive means mostly about 30% to 49%
#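 PathHunter beta-arrestin assay in DiscoveRx D2 cells. Compounds were added with an EC20 of dopamine (50 nM final) for 90 min at 37 deg C. Luminescence was read 1 h after detection reagent, with 57 uM dopamine as the EC100 control.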
# D2 PAM-2: HTS Assay for Positive Allosteric Modulators of the Human D2 Dopamine Receptor: Primary Screen for Potentiators; 0.34% of 340,000 active; potentiation, % at 10 µM; HEK293 T-REx D2, calcium flux, EC20 dopamine potentiation; D(2) dopamine receptor (Homo sapiens), P14416;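 active means potentiation over 3 SD above the plate norm, cut at about 30% in these data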; further: 0% is about no effect
#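 Using a no-wash calcium dye in inducible, force-coupled HEK293 Trex cells expressing D2, we tracked fluorescence each second for 180 s after compound, then for 180 s after EC20 dopamine to detect augmented signalling.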
# The depositor's hits bear a star; ? = inconclusive; . = not tested or not shown.
SMILES,D2 antag,D2 ag-1,D2 ag-2,D2 PAM-1,D2 PAM-2
COc1cccc(-n2c(=O)c3sccc3n(Cc3cc(=O)n4cc(Cl)ccc4n3)c2=O)c1,.,.,0,.,5
CCc1ccc(NC(=O)CCn2c(-c3ccc(OC)cc3)cc(C(C)=O)c2C)cc1,.,.,0,.,9
Cn1c(=O)c(C(=O)COC(=O)c2cc(-c3ccccc3)nc3ccccc23)c(N)n(Cc2ccccc2)c1=O,31*,.,3,.,-6
CS(=O)c1ccccc1-c1nc(-c2ccc([N+](=O)[O-])cc2)no1 (stereo not given),.,-2,.,-2,.
CCCCCCCNC(=O)C1(CC2CC(c3ccc(Cl)cc3)=NO2)CCN(C(=O)c2cc(OCC)c(OCC)c(OCC)c2)CC1 (stereo not given),44*,0,1,-7,-11
O=C(NCc1cccc(C(F)(F)F)c1)c1[nH]c(C(F)(F)F)nc1-c1ccccc1,.,-4,.,-6,.
CC(=O)c1c(C)[nH]c(C(=O)OCC(=O)Nc2ccccc2Cl)c1C,20,5,1,-2,5
CCOc1ccc(OCC)c(NC(=O)CSc2nnnn2CC)c1,-20,-3,-1,-16,32*
CN1/C(=C/C=C(/C#N)C(N)=O)C(C)(C)c2ccccc21,.,-7,.,-19,.
COc1ccc(NC(=O)c2ccccc2N(Cc2ccccc2)S(C)(=O)=O)cc1OC,-5,2,0,-2,37*
CCOC(=O)c1ccc(CN(Cc2ccc(F)cc2)S(=O)(=O)c2ccc(F)cc2)cc1,.,.,0,.,-1
Cn1c(-c2ccccc2)cnc1SCC(=O)N1CCCc2ccccc21,-15,-2,0,-8,-9
COc1ccc(Cn2nnnc2C(C(C)C)N2CCN(c3ccccc3OC)CC2)cc1 (stereo not given),53*,-1,0,-4,-9
O=C(CCc1nc(-c2ccccc2)no1)NCc1ccco1,9,-2,0,-2,13
COc1ccc(C(C)=O)cc1COC(=O)C1CC(=O)N(Cc2ccccc2)C1 (stereo not given),-7,-2,-1,54*,2
O=C(Nc1ccc(C2SCCS2)cc1)c1ccccc1,-4,1,1,-5,1
COc1ccc(C=NNc2nc3ccccc3s2)cc1,.,1,.,-11,.
O=C(CSc1nc2ccsc2c(=O)n1Cc1ccccc1Cl)NCc1ccc(Cl)cc1,.,.,0,.,-1
Nc1ccc(C#Cc2ccc3c(=O)c4ccccc4oc3c2)cc1,41*,-2,2,-9,-6
COc1ccc(F)cc1S(=O)(=O)NC1CC(C)(C)NC(C)(C)C1,-14,-2,0,0,35*
Cc1ccc(-c2onc3ccc(C=O)cc23)cc1,2,10,-1,59*,0
Cc1cccc(/C(N)=N/OC(=O)c2ccc(Br)o2)c1,6,?,0,65*,4
CCOc1ccc(NC(=O)c2cc(S(=O)(=O)N3CCN(c4ccccc4F)CC3)ccc2F)cc1,.,.,0,.,0
CSCCC(NC(=O)COc1ccccc1)C(=O)N1CC(C)CC(C)C1 (stereo not given),-3,3,0,-2,7
O=C(Nn1cnnc1)c1ccc(Cl)cc1,-1,1,-1,24,3
SMILES,D2 antag,D2 ag-1,D2 ag-2,D2 PAM-1,D2 PAM-2
Cc1nc(SCc2ccc(Cl)cc2)c(C#N)c(C)c1Cl,.,.,-1,.,.
O=C(c1ccc(F)cc1)C1CCN(CCn2c(=O)[nH]c3ccccc3c2=O)CC1,58*,-5,1,-37,-21
CCOc1cc(/C=N/NC(N)=O)cc(Br)c1OCC(=O)Nc1ccccc1C,-24,-2,0,53*,9
COc1cccc(NC(=O)CSc2nc3c(c(-c4ccco4)c2C#N)CCCC3)c1,14,4,-1,5,42*
CCN(CC(=O)Nc1cc(Cl)ccc1C)C(=O)c1ccc(N2CCCC2=O)cc1,-10,-3,0,-2,-11
COc1ccccc1NC(=O)N(Cc1nnc2n1CCCCC2)c1ccc(F)cc1,.,.,0,.,6
CC1CCCN(c2cc3c(cc2F)c(=O)c(S(=O)(=O)c2cccc(Cl)c2)cn3C)C1 (stereo not given),.,.,0,.,-13
COc1cccc(C2CC(=O)Nc3cc(OC)c(OC)cc32)c1 (stereo not given),27,3,0,4,6
COc1ccc(NC(=O)CNC(=O)Cc2ccccc2)cc1,8,6,-2,0,32*
O=C(Nc1cccc(C(F)(F)F)c1)C1CCN(c2nnc(-n3cccc3)s2)CC1,.,.,1,.,-13
Cc1csc(SCC(=O)Nc2ccc(C)c(F)c2)n1,37*,-3,-1,-17,-23
CSc1ccc(/C=N\Nc2nncn2N)cc1,4,43*,0,-3,2
Cc1ccc(C(=O)N/N=C\c2ccccc2[N+](=O)[O-])cn1,-4,-6,-1,-9,.
Cc1ccc(C(=O)OCCN(C)Cc2ccccc2)cc1,2,-4,2,-19,-19
Cn1ncc(Cl)c1C(=O)NNC(=O)Nc1cccc2ccccc12,-8,-5,1,-10,-6
Cc1noc(C)c1COc1ccc(C(=O)OC(C)C(=O)Nc2ccc(N3CCOCC3)cc2)cc1 (stereo not given),45*,-1,-2,1,1
O=C(NC1CCCC1)c1ccc2nc(-c3ccco3)c(-c3ccco3)nc2c1,33*,7,-1,26,-7
COc1cccc(-c2c(C(=O)N/N=C(\C)c3ccncc3)nnn2-c2nonc2N)c1,-10,3,0,-10,-6
Cc1ccc(S(=O)(=O)N2CCC3(CC2)OCCN3S(=O)(=O)c2cccs2)cc1,.,-1,.,-2,.
O=C(Nc1nc2ccccc2s1)C1CCN(S(=O)(=O)c2cc([N+](=O)[O-])ccc2Cl)CC1,3,4,1,-8,1
Cc1ccc(NC(=O)Cc2nnc(SCC(=O)NC3CCCC3)n2C)cc1C,31*,-5,-1,-6,19
O=C(NCCN1CCC(Cc2ccccc2)CC1)C1CCCN(S(=O)(=O)c2cnc[nH]2)C1 (stereo not given),-23,-4,14,-5,-12
CCC(=O)N1CCC(NC(=O)Nc2ccc(OC(F)(F)F)cc2)CC1,11,5,2,9,-9
